Experimental data taken from PubChem BioAssay.
Activity calls are given as the source filed them.

Assays:
[1] = system: XIP peptide (Xip251-270) binding; test: small-molecule binders of XIP peptide, primary screen, biochemical, small-molecule microarray, fluorescence 635/667 nm, 0.1 µg/mL protein (AID 1182); settings: fluorescent protein binding, 635 nm, higher = more signal, called active from +8 up or from −8 down
[2] = system: XIP peptide (Xip251-270); test: small-molecule binders of XIP peptide, primary screen, biochemical, small-molecule microarray, fluorescence 635/667 nm, 0.5 µg/mL protein (AID 1183); settings: small-molecule microarray binding, fluorescence 635 nm; higher = more signal
[3] = Plasmodium falciparum growth inhibition, primary screen, strain 3D7, DAPI fluorescence, 100 nL (AID 1184);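 further: parasites grown inside human red blood cells in medium with human serum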; settings: P. falciparum 3D7 growth, 3 d, higher = more signal
[4] = target: Homeobox protein Hox-A13 (Mus musculus) (UniProt Q62424); test: inhibitors of HoxA13-DNA binding, primary screen, biochemical, fluorescence polarization, labeled oligonucleotide (AID 1185); settings: 15 min, higher = more signal, called active from +8 up or from −8 down
Sequence of Homeobox protein Hox-A13 (Mus musculus) (Q62424 whole entry, looked up): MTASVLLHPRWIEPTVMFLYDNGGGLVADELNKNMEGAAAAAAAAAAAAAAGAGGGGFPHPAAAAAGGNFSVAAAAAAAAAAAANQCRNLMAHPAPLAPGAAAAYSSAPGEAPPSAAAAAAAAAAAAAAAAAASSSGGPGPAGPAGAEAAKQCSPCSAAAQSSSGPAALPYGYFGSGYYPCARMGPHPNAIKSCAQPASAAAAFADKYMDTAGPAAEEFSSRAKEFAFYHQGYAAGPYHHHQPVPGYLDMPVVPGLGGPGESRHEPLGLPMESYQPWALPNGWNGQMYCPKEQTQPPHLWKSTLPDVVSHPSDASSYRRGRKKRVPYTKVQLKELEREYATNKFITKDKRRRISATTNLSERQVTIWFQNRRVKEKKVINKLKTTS

| Structure (SMILES) | composite z-score [1] | composite z-score [2] | z-score [3] | z-score [4] |
| --- | --- | --- | --- | --- |
| CCCNC(=O)OC[C@H]1O[C@H](CCON=C[C@@H](C)[C@H](OCc2ccccc2)C(C)C)C=C[C@@H]1Oc1ccc(OC)cc1 | 0.196 (inactive) | -0.267 | -0.591 | -3.32 (inactive) |
| COc1cccc([C@H]2Oc3ccc(OC)cc3C(=NOCC[C@@H]3C=C[C@H](OC(C)=O)[C@@H](COC(C)=O)O3)[C@@H]2O)c1 | 0.451 (inactive) | 0.206 | 0.956 | -5.39 (inactive) |
| COc1ccc(COC(=O)NN=C2C[C@@H](O)[C@@H](O)[C@@H]3[C@@H]4C(=O)N(C[C@@H]5CCCO5)C(=O)[C@@H]4CC[C@H]23)cc1 | -0.0696 (inactive) | -0.239 | -0.534 | 0.459 (inactive) |
| CCN1C(=O)[C@H]2[C@H]3[C@H](O)[C@H](O)CC(=NOCC[C@@H]4C=C[C@H](OC(C)=O)[C@@H](COC(C)=O)O4)[C@@H]3CC[C@H]2C1=O | 0.607 (inactive) | 0.529 | 0.145 | -1.8 (inactive) |
| C=C(C)C(=O)OC[C@H]1CN2[C@@H](CC[C@@H](C)[C@@H]2c2ccc(Br)cc2)C(=O)O1 | 0.414 (inactive) | -0.102 | 1.05 | -2.2 (inactive) |
| CCOC(=O)[C@H](Cc1ccccc1)NC(=O)CCC1CC(OC(=O)NCCc2ccc(F)cc2)CC2(CCCC(COC(=O)NCCC(C)C)O2)O1 (stereo partly drawn) | 0.162 (inactive) | 0.657 | -1.66 | -4.45 (inactive) |
| Cc1cc(C)c(-c2cc([C@H](C)ON=C[C@@H](C)[C@H](OCc3ccccc3)C(C)C)on2)c(C)c1 | -0.0022 (inactive) | -0.291 | -0.317 | -0.415 (inactive) |
